The campaign covered roughly 310,000 compounds. About 2,600 (0.84%) were called active.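 The calls were made as follows: active = B-score over 3 SD under the library average, and starting fluorescence ratio not unusually high; inactive = the rest.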 The list comes from a sample in which actives are over-represented; it also holds similar structures and randomly drawn compounds.
molecular target: High affinity choline transporter 1 (Homo sapiens) (UniProt Q9GZV3); assay: inhibits the human high affinity choline transporter (AID 488975); conditions: CHT-expressing cells, membrane potential dye, choline response, at 10 µM; hits give low values;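 as to B-score: choline stimulus applied at its EC90 after an EC20 pre-addition; B-score computed on integrated fluorescence ratio after choline addition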
Sequence (Q9GZV3 whole entry, looked up): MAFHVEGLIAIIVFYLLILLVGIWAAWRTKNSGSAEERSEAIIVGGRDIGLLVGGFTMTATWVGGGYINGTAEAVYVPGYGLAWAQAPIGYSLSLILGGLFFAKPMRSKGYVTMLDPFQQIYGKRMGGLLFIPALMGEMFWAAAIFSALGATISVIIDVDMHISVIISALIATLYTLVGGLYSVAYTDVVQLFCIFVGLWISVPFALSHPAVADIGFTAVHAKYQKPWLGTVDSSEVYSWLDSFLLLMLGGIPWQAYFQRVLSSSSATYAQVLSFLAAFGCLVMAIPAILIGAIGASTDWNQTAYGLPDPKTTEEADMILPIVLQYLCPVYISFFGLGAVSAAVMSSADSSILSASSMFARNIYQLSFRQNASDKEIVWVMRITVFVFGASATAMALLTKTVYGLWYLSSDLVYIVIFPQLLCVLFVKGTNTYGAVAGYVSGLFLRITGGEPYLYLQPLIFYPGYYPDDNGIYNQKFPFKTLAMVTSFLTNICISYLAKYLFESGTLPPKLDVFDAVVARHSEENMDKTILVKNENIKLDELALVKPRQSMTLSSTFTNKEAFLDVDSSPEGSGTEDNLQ

SMILES	B-score
Cc1ccc(-c2cc(C(=O)NC3CCN(Cc4ccccc4)CC3)c3ccccc3n2)cc1	inactive
O=C1c2ccccc2C(=O)c2c1cccc2N1CCN(C/C=C/c2ccccc2)CC1	inactive
FC(F)(F)c1cccc(NC(=S)Nc2cccc(Cl)c2)c1	-9.9 (active)
Cc1ccc(CS(=O)(=O)c2ncc(Cl)c(C(=O)Nc3nnc(C)s3)n2)cc1	-9.37 (active)
O=C(NCc1ccco1)/C(=C/c1ccco1)NC(=O)c1ccccc1	inactive
O=C(OCCOCn1cc(Br)c(=O)[nH]c1=O)c1ccccc1	inactive
CCOCCCN(C)C1CCN(C(=O)c2oc3ccccc3c2NC(=O)COc2cccc(C)c2)CC1	-6.44 (active)
COc1ccc(-n2nnnc2CNC(=O)c2ccc3ccccc3c2)cc1	-5.47 (active)
CC1CCC(CN2CCN=C2N(C)C)CC1 (stereo unspecified)	inactive
Cc1ccc(CNC(=O)c2cc(-c3ccccc3C)n(CC3CC(c4cccc([N+](=O)[O-])c4)=NO3)n2)cc1 (stereo unspecified)	inactive
CCOc1cc(C(=O)Nc2ccc(S(=O)(=O)Nc3cnc4ccccc4n3)cc2)cc(OCC)c1OCC	inactive
COc1ccc2c(c1)[C@H]1[C@H](CO2)[C@H](c2ccccc2)[C@]2(C)C(=O)Nc3cc(F)c(F)cc3C(=O)N12	inactive
O=C(NCC(c1ccco1)N1CCc2ccccc2C1)c1ccccc1Cl (stereo unspecified)	inactive
CC(=N\NC(=O)c1cc(Br)ccc1O)/C(=N/O)C(=O)Nc1ccccc1	inactive
CCN(C(=O)CSc1ncnc2c1cnn2-c1ccccc1)C1CCS(=O)(=O)C1 (stereo unspecified)	inactive
CC(C)CN(C(=O)COC(=O)c1ccc2ccccc2c1)c1c(N)n(Cc2ccccc2)c(=O)[nH]c1=O	inactive
O=C(NCCCn1ccnc1)Nc1ccc(Cl)cc1Cl	inactive
CCN(CC)C(=O)CC(c1ccc2c(c1)OCO2)c1c(OC)cc(OC)c2c(-c3ccccc3)cc(=O)oc12 (stereo unspecified)	inactive
C/C(=N/NC(=O)c1cc(Cl)ccc1O)C12CC3CC(CC(C3)C1)C2	-7.51 (active)
Cc1ccc(-c2csc(NC(=O)C3=COCCO3)n2)cc1C	inactive
Fc1ccccc1COc1cccc2cccnc12	inactive
CCNC(=O)CC1C(=O)N(c2ccc(F)cc2)C(=O)N1CCc1sccc1C (stereo unspecified)	-5.75 (active)
COc1ccc2oc(C(=O)OCC(=O)N(CC(C)C)c3c(N)n(Cc4ccccc4)c(=O)[nH]c3=O)c(C)c2c1	inactive
COc1cc(OC)cc(C(=O)NCCCn2ccnc2)c1	inactive
COc1ccc(S(=O)(=O)N2CCOC2CNC(=O)C(=O)NCc2ccncc2)cc1C (stereo unspecified)	inactive
CCc1ccc(C(=O)NNC(=O)C2CCN(c3ncnc4sc(C)c(C)c34)CC2)cc1	inactive

SMILES	B-score
CCOC(=O)C1(CCOC)CCN(Cc2cc3ccccc3s2)CC1	inactive
C/C(CCc1ccccc1)=N\NC(=O)c1ccc(CN2CCOCC2)cc1	inactive
O=C(CCCN1C(=O)/C(=C\c2ccccc2)SC1=S)Nc1ccccc1O	inactive
O=C(/C=C/c1ccc([N+](=O)[O-])o1)NNC(=O)c1ccc(F)cc1	inactive
Cc1ccc2nc(Nc3ccccc3)cc(C)c2c1	-8.75 (active)
CCc1nc(C)cn1S(=O)(=O)c1cc([N+](=O)[O-])ccc1Cl	-5.38 (active)
COc1ccc(N2C(=O)CC(SC(C)C)C2=O)cc1 (stereo unspecified)	inactive
O=S(=O)(Nc1ccc(Cl)cn1)c1cnc(Cl)c(Br)c1	-8.67 (active)
Cc1cc(S(=O)(=O)Nc2ccc(C(=O)NCC(c3ccco3)N3CCCC3)cc2)ccc1F (stereo unspecified)	inactive
CCN1CN(Cc2ccccc2)CNC1=S	inactive
[O-][n+]1ccc(OCc2ccccc2)cc1	inactive
CCN(CC(=O)Nc1cccc(S(=O)(=O)N2CCCCC2)c1)Cc1ccccc1	inactive
CC1CN(C(=O)c2cc(COc3c(F)cccc3F)on2)CCN1C (stereo unspecified)	inactive
Cc1cc(NC(=O)Cn2nc(C(F)(F)F)c3c2CCCC3)no1	inactive
CCN1C(=O)[C@H]2[C@@H](c3ccc(-c4ccc(OC)cc4)cc3)N[C@@](Cc3ccccc3)(C(=O)OC)[C@H]2C1=O	inactive
C/C(=N\NC(=S)NCc1ccccc1)c1ccc(Cl)cc1	inactive
CC(NC(=O)c1ccccc1F)c1cccc2ccccc12 (stereo unspecified)	inactive
CCCC[C@@H]1CN=C(N)N1CCc1cccc(F)c1	inactive
Cc1sc2ncnc(N3CCC(C(=O)Nc4nc5ccc(Cl)cc5s4)CC3)c2c1C	inactive
COc1ccc(Cl)cc1NC(=O)CN(C)C(=O)CNC(=O)C12CC3CC(CC(C3)C1)C2	inactive
Cc1ccc(C(=O)Nc2ccc3c(c2)OCO3)cc1S(=O)(=O)N1CCCCC1	inactive
O=C(NC1CCCCC1)c1ccc(-c2ccc(Cl)cc2)o1	inactive
COc1ccc(C(=NN)c2ccc(OC)cc2)cc1	inactive
CCOc1ccc(C(=O)Nc2ccc(S(=O)(=O)Nc3cc(C)on3)cc2)cc1	inactive
COc1ccc(N2CC(NS(=O)(=O)c3ccc4ccccc4c3)CC2=O)cc1 (stereo unspecified)	inactive
O=C(Nc1cccc2cccnc12)c1cccc(N2C(=O)CCC2=O)c1	inactive

SMILES	B-score
Cc1cccc(NC(=O)c2cccc(S(=O)(=O)N3CCCC3)c2)n1	inactive
CCOc1ccccc1N1CN(Cc2ccccc2)CNC1=S	inactive
Cc1oc2cc([N+](=O)[O-])c(O)c([N+](=O)[O-])c2c1C(=O)c1ccc(Br)cc1	-6.57 (active)
CCCCCCc1ccc(O)cc1O	-6.74 (active)
CC(C)Oc1ccc(S(=O)(=O)N2CCOCC2)cc1NC(=O)C1CSC2(C)CCC(=O)N12 (stereo unspecified)	inactive
CCN1C(=O)[C@@H]2[C@@H](c3ccc(-c4ccc(OC)cc4)c(OC)c3)N3CCC[C@@]3(C(=O)OC)[C@@H]2C1=O	inactive
CCCCCC(=O)N1CCN(S(=O)(=O)c2ccc3c(c2)OCCCO3)CC1	inactive
COc1ccc(Cc2nnc(SCC(=O)N(c3ccccc3)C(C)C)n(N)c2=O)cc1	inactive
O=C(N/N=C/c1cc(Br)c(O)c([N+](=O)[O-])c1)C(O)(c1ccccc1)c1ccccc1	inactive
Cc1ccc(C(=O)NCCN2CCOCC2)cc1C	inactive
CCN(C(=O)CSc1nnnn1-c1ccccc1OC)C1CCS(=O)(=O)C1 (stereo unspecified)	inactive
COc1ccc(/C=C2\SC(=S)N(CCCC(=O)NC3CCCC3)C2=O)cc1OC	inactive
CCOc1ccc(S(=O)(=O)Nc2ccc(C(=O)NCCCN3CCCC3=O)cc2)cc1	inactive
COc1ccc(C(=O)NNC(=S)NC(=O)c2ccccc2[N+](=O)[O-])cc1	inactive
Cc1cccc(N(C)C(=O)CN2C(=O)COc3ccc(S(=O)(=O)N4CCCCCC4)cc32)c1	-6.38 (active)
CCN1C(=O)[C@H]2[C@@H](c3ccc(C)cc3)N3C(=O)N(c4cccc(Br)c4)C(=O)[C@@]3(CC)[C@H]2C1=O	inactive
CN(Cc1ccccc1)CC(O)COc1ccc(CNCc2cc3ccccc3s2)cc1 (stereo unspecified)	-5.57 (active)
C/C(=N\Nc1nc2ccccc2[nH]1)c1cccs1	-6.15 (active)
CCC(CC)C(=O)N1CC(=O)Nc2ccc(Br)cc2C1c1ccccc1 (stereo unspecified)	inactive
CCOC(=O)C1(CCOc2ccccc2)CCN(Cc2cc(OC)cc(OC)c2)CC1	inactive
O=C(CN1C(=O)NC2(CCCC2)C1=O)OCCOc1ccc(F)cc1	inactive
O=C(c1ccncc1)N1CCN(S(=O)(=O)c2cc(C(F)(F)F)cc(C(F)(F)F)c2)CC1	inactive
O=C(Nc1ccc(C(=O)N2CCOCC2)cc1)Nc1cccc(C(F)(F)F)c1	inactive
O=C(Nc1cccnc1)c1cccc(S(=O)(=O)N2CCCC2)c1	inactive
CN1CCN(CCCNC(=O)c2ccc(/C=C3\Oc4ccccc4N(Cc4ccc(Cl)cc4)C3=O)cc2)CC1	-7.25 (active)
CC1CCN(C(=O)c2cccc(S(=O)(=O)N3CCCc4ccccc43)c2)CC1	inactive

SMILES	B-score
OC(CNCc1ccc2c(c1)OCO2)COc1ccccc1 (stereo unspecified)	inactive
O=C(O)C1C2C=CC(C2)C1C(=O)NCc1ccccc1 (stereo unspecified)	inactive
CCCCn1c(SCC(=O)NCC2CCCO2)nc2ccc(N3CCOCC3)cc2c1=O (stereo unspecified)	-5.48 (active)
Cc1occc1C(=O)N/N=C/c1ccc(-c2cccc([N+](=O)[O-])c2)o1	inactive
Cc1ccccc1-n1c(C)cc(/C=N/NC(=O)c2ccc(CN3CCOCC3)cc2)c1C	-9.28 (active)
CCOC(=O)c1nnn2c3ccccc3c(=O)n(C)c12	inactive
Cc1onc(-c2ccccc2Cl)c1C(=O)N(Cc1ccc(N(C)C)cc1)C(C)C	inactive
Cc1ccc(S(=O)(=O)CCC(=O)Nc2nnc(CC(C)C)s2)cc1	inactive
COc1ccc(C(=O)Nc2ccc(CN3CCOCC3)cc2)cc1	inactive
Cc1ccc2c(C)c(C(=O)N3CCC(N4CCC(C(=O)NC5CC5)CC4)CC3)oc2c1	-8.96 (active)
COc1ccccc1OCCCCCCN1CCN(C)CC1	inactive
CCCN(CC(=O)Nc1ccccc1OC)C(=O)CCC(=O)c1ccc(F)cc1	inactive
CCC1(c2ccccc2)NC(=O)N(CC(=O)c2ccc3c(c2)OCO3)C1=O (stereo unspecified)	inactive
O=C(Nc1ccccc1N1CCCC1)c1ccc(F)c(S(=O)(=O)N2CCOCC2)c1	inactive
CCOC(=O)C1C(c2ccc(Cl)cc2)NC(=S)NC1(O)C(F)(F)F (stereo unspecified)	inactive
O=C(O)/C=C/c1cn(-c2ccccc2)nc1-c1cccs1	inactive
O=C1/C(=C/c2ccc(F)cc2)SC(=S)N1CCCC(=O)N1CCCCC1CCO (stereo unspecified)	inactive
COc1ccc(/C=C2\SC(=S)N(CCC(=O)Nc3ccccn3)C2=O)cc1OC	inactive
Cc1ccc(-c2nn(-c3ccccc3)cc2C(=O)NCCCN2CCCC2=O)cc1	inactive
O=C(CC1SC(N2CCCC2)=NC1=O)Nc1ccc(C(=O)NCCc2ccc(F)cc2)cc1 (stereo unspecified)	inactive
Cc1nc2ccccc2c(=O)n1-c1ccc(NS(=O)(=O)c2ccc(F)cc2F)cc1	inactive
COc1ccccc1C(=O)NC(CCSC)C(=O)N1CCN(C/C=C/c2ccccc2)CC1 (stereo unspecified)	inactive
CCCCC(=O)NNC(=S)NC(=O)C(c1ccccc1)c1ccccc1	-10.8 (active)

Source: PubChem BioAssay AID488975 (Johns Hopkins Ion Channel Center, 2010)
